Hit rate of the full screen: of about 350,000 compounds, about 6,000 (1.7%) were called active. Inconclusive results (about 5%) are left out. Many of the other results were omitted from the sample, so actives are more common in it than they were. Unmarked numbers belong to inactive results. Cut-off read from the data, not from the text of the source: active = CPE inhibition above about 20% (passing the limit was not always enough); inconclusive = no clear call, values can overlap the other calls; tested in BHK-21 cells.

The assay in a line: protection of cells from dengue 2 killing – plate reader, single concentration, primary screen (AID 651640).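 Note: 0% = median of neutral control wells and 100% = median of positive control wells.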 The following applies: DENV2-infected cells, cytopathic effect rescue, at 9.99 µM, stronger effect = higher value. (Protection from cytopathic effect is a common read-out in antiviral testing.)
As for `O=C(NC1CCC1)[C@H]1[C@H](CO)[C@H]2Cn3c(ccc(C4=CCCCC4)c3=O)[C@@H]1N2CC1CC1`, the CPE inhibition is -0.675%.
The same measure for `CN1c2ccc(-c3ccccc3)cc2[C@@H]2[C@@H](CCN2C(=O)c2ccccc2F)[C@@H]1CO`: 1.36%; for `COc1cccc(S(=O)(=O)Nc2ccc3c(c2)C(=O)N(C)C[C@@H](OC)[C@@H](C)CN[C@@H](C)CO3)c1`: 2.43%.
The same measure for `COc1ccc(S(=O)(=O)N2C[C@@H](O)COC[C@H]3O[C@@H](CC(=O)NCCN4CCCCC4)CC[C@@H]32)cc1`: 2.39%.
As for `C/C=C/c1ccc([C@H]2[C@@H](CO)N(C(=O)NCCC)[C@H]2CN(C)C(C)=O)cc1`, the figure is -22.2%; as for `COc1ccc(C2CC(c3cccs3)=NN2C(=O)CSc2nncs2)cc1OC` (stereo unspecified), 6.81%.
With `COc1ccc2c3c([nH]c2c1)[C@H](CO)N(Cc1cccc(F)c1)CC31CCN(Cc2ccccn2)CC1`, the CPE inhibition was 5.05%.
As for `CC(C)(C)NC(=O)C(CCc1ccccc1)n1c(=O)c(-c2ccccc2)nc2ccccc21` (stereo unspecified), the figure is 8.63%; as for `C[C@@H]1CN([C@@H](C)CO)C(=O)c2cccc(NC(=O)NC3CCCCC3)c2O[C@@H]1CN(C)CC1CCCCC1`, 12.9%; as for `O=C(C1CCCC1)N1[C@H](CO)[C@@H](c2ccccc2)C12CN(CCC(F)(F)F)C2`, -3.05%.
The same measure for `C[C@H](CO)N1C[C@H](C)[C@H](CN(C)Cc2cncnc2)Oc2cc(-c3ccccc3F)ccc2S1(=O)=O`: -2.27%.
The same measure for `C[C@H]1CN([C@@H](C)CO)C(=O)Cc2cc(NC(=O)Nc3cccc4ccccc34)ccc2O[C@@H]1CN(C)C`: 25.6% (active).
As for `Cc1ccccc1S(=O)(=O)N1[C@H](C#N)[C@H](c2ccccc2)[C@@H]1CO`, the CPE inhibition was 119% (active).
For `O=C(c1cnc(Cl)c(Cl)c1)N1CCN(S(=O)(=O)c2ccc(F)cc2)CC1`, the CPE inhibition is 1.53%.
The same measure for `COCC(=O)N1CC[C@@H]2[C@@H](CO)Nc3ccc(-c4ccc(C(=O)N(C)C)cc4)cc3[C@@H]21`: 5.72%.
As to `COc1cccc(C#Cc2cnc3c(c2)C(=O)N([C@H](C)CO)C[C@@H](C)[C@@H](CN(C)C(=O)C2CCC2)O3)c1`, the CPE inhibition is -2.93%.
On to `COc1ccccc1NC(=O)N1C[C@H]2[C@@H](c3ccccc31)[C@@H](CO)N2C(=O)C1CCCC1`, for which the CPE inhibition is -7.24%.
As for `C[C@@H]1CCCCO[C@@H](CN(C)Cc2ccc(C(=O)O)cc2)[C@@H](C)CN([C@@H](C)CO)C(=O)c2cc(NC(=O)Nc3ccc(C(F)(F)F)cc3)ccc2O1`, the figure is 21.1% (active); as for `COCCNC(=O)CSc1nc(N)c(NC(=O)c2ccco2)c(=O)[nH]1`, 96.9% (active).
With `CC1(Cc2cccc(C#N)c2)C(=O)Nc2ccc(-c3cccc(C(F)(F)F)c3)cc21` (stereo unspecified), the CPE inhibition was 94.5% (active).
As for `C[C@H]1CN([C@@H](C)CO)C(=O)c2cc(Br)cnc2O[C@@H]1CN(C)C(=O)c1ccccc1F`, the figure is 2.37%; as for `C/C=C/c1cnc2c(c1)C(=O)N([C@@H](C)CO)C[C@@H](C)[C@H](CN(C)C(=O)c1cnccn1)O2`, -1.7%.
As for `CN(C)CC(=O)N[C@H]1CC[C@H](CCNC(=O)C2CCCCC2)O[C@H]1CO`, the figure is -1.04%; as for `CC(C)NC(=O)Nc1ccc2c(c1)C(=O)N([C@H](C)CO)C[C@@H](C)[C@@H](CN(C)S(=O)(=O)c1cccs1)OCCCC[C@@H](C)O2`, -0.241%; as for `CO[C@@H]1CN(C)C(=O)c2ccc(NS(=O)(=O)c3cccc(C)c3)cc2OC[C@@H](C)NC[C@H]1C`, 10.6%.
As for `C[C@H](CO)N1C[C@H](C)[C@@H](CN(C)S(=O)(=O)c2cccs2)OCc2ccccc2-c2ccccc2C1=O`, the figure is 0.48%; as for `COCCN(C[C@H]1[C@H](c2ccccc2)[C@@H](CO)N1C(C)=O)C(=O)c1cccnc1`, -2.67%; as for `COc1ccc(C2=NOC(Cn3nc(C(=O)NCc4ccc5c(c4)OCO5)cc3-c3ccccc3)C2)cc1` (stereo unspecified), 10.2%.
As to `C[C@@H]1CN([C@H](C)CO)C(=O)c2cc(NS(C)(=O)=O)ccc2O[C@@H]1CN(C)S(C)(=O)=O`, the CPE inhibition is -0.244%.
As for `COCC(=O)N1CCCCN2[C@H](CO)[C@H](c3ccc(-c4ccc(OC)cc4)cc3)[C@H]2C1`, the figure is -1.33%.
The same measure for `COc1ccc(S(=O)(=O)N(C)C[C@@H]2OCCCC[C@@H](C)Oc3ccc(NC(=O)c4ccccc4)cc3C(=O)N([C@@H](C)CO)C[C@H]2C)cc1`: 53.6% (active).
The same measure for `Cc1ccccc1-c1ccc2c(c1)O[C@@H](CN(C)Cc1ccc(C(=O)O)cc1)[C@H](C)CN([C@H](C)CO)S2(=O)=O`: 0.324%.
Consider `CN1c2ccc(Br)cc2[C@@H]2[C@@H](CCN2C(=O)C2CCCC2)[C@H]1CO`, for which the CPE inhibition is 99.1% (active).
For `O=C(NNC(=O)c1ccccc1O)c1ccccc1O`, the CPE inhibition was 48.5% (active).
As for `C[C@@H]1CN([C@H](C)CO)C(=O)c2cc(NC(=O)c3ccccc3)ccc2O[C@@H](C)CCCCO[C@H]1CN(C)S(=O)(=O)c1ccccc1`, the figure is -7.35%; as for `CCCC#Cc1ccc([C@@H]2[C@@H](CO)N3C(=O)CN(C(=O)c4ccncc4)C[C@@H]23)cc1`, 0.156%; as for `C[C@H](O)C#Cc1ccc2c(c1)O[C@H](CN(C)Cc1ccccn1)[C@@H](C)CN([C@@H](C)CO)S2(=O)=O`, 3.01%.
As for `Cc1ccc(C(=O)N2CCN(S(=O)(=O)N3CCOCC3)CC2)cc1`, the figure is -4.28%.
As for `Cc1cc(C)cc(NC(=O)NC2CCN(CC(=O)Nc3cccc(Cl)c3C)CC2)c1`, the figure is -4.01%.
Regarding `Cc1noc(C)c1NC(=O)N(C)C[C@@H]1OCCCC[C@H](C)Oc2ccc(NC(=O)c3ccccc3)cc2C(=O)N([C@@H](C)CO)C[C@@H]1C`, the CPE inhibition is 16.5%.
As to `CCCN1C[C@@H](C)[C@@H](OC)CN(C)C(=O)c2ccc(NS(C)(=O)=O)cc2OC[C@@H]1C`, the CPE inhibition was -1.47%.

Source of the values: PubChem BioAssay AID651640 (Broad Institute, 2012).
